Source: PubChem (The Scripps Research Institute Molecular Screening Center)
The list is not random: actives were taken first. Their share in the collection is about 3.5%.
MITF primary: human MITF inhibition, primary screen. O75030. AlphaScreen MITF homodimerization, bead proximity signal. inhibition, % at 2.6 µM. hit rate 0.91% among 650,000. AID 1259374; in the data active = inhibition above about 50%;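 note: 0% = vehicle wells with protein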
GPR151 activ: activates the human receptor GPR151 | activation, % at 11.2 µM | PathHunter beta-arrestin GPR151 cells, luminescence | Q8TDV0 | hit rate 1% among 650,000; in the data active = activation above about 4.9%;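 note: 0% = median of compound wells and 100% = cells with positive control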
Target sequence (Q8TDV0 whole entry, looked up): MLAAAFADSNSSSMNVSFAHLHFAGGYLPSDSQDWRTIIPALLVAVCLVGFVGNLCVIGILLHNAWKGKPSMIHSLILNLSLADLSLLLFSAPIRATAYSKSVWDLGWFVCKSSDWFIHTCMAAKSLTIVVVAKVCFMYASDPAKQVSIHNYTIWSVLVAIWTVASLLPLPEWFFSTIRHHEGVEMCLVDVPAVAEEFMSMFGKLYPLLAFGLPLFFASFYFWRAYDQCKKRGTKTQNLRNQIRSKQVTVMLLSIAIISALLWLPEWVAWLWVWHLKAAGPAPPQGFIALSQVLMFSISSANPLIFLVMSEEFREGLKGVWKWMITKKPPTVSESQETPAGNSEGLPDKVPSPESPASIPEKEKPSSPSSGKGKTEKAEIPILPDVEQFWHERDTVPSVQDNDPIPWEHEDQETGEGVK
FBW7 act: human FBW7 E3 ligase activation, primary screen. Q969H0. AlphaScreen FBW7–phospho-cyclin E peptide binding, activator screen. normalized activity (activation), % at 26.1 µM. hit rate 0.13% among 650,000; in the data active = normalized activity above about 1.9%;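 note: purified mutant Fbw7 with reduced substrate affinity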
TEAD-YAP inh: TEAD-YAP interaction inhibition | AID 1259422 | inhibition, % at 9.12 µM | hit rate 1.4% among 640,000 | HEK-TIYL cells, TEAD-Gal4/YAP UAS-luciferase luminescence; in the data active = inhibition above about 32%;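 note: 0% = median of test compound wells and 100% = reference inhibitor wells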
MITF confirm: human MITF inhibition, confirmation | shares compounds with MITF primary | hit rate 16% among 4,700 | inhibition, % at 2.6 µM | AlphaScreen MITF homodimerization, biotin/His-MITF beads | AID 1259372;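 active = inhibition above a cutoff derived from the DMSO control wells, cut at about 28% in these data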;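 note: 0% = MITF dimer wells with DMSO only; inhibitors lower the bead chemiluminescence by keeping MITF from dimerizing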
AlphaScreen DR: AlphaScreen optical interference, dose response counter-screen; shares compounds with MITF primary; AlphaScreen optical interference counterscreen, cell-free; IC50, µM; hit rate 6% among 480; call rule not given here
AS interf ctr: counter-screen: compounds optically interfering with AlphaScreen. shares compounds with MITF primary. LysRS AlphaScreen counterscreen, signal interference, triplicate. inhibition, % at 2.6 µM. hit rate 7.6% among 4,700. AID 1259376;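 active = inhibition above a cutoff derived from the DMSO control wells, cut at about 30% in these data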
Numbers without * were called inactive; / = no result given.

SMILES | MITF primary | GPR151 activ | FBW7 act | TEAD-YAP inh | MITF confirm | AS interf ctr | others
CCCc1cc(C(=O)Nc2ccc(F)cc2F)no1 | 1.0 | -1.6 | -0.1 | -31.0 | / | /
CC(NCC(O)COCCOc1ccc(Cl)cc1)c1ccccc1 (centres undefined) | 1.9 | -1.6 | 0.0 | 13.4 | / | /
CSc1ccc(CN2CCCC(CNC(=O)c3cccnc3)C2)cc1 (centres undefined) | -2.9 | -1.3 | -0.1 | -4.8 | / | /
CCC(=O)NC(c1cccs1)c1cc(Cl)c2cccnc2c1O (centres undefined) | 19.4 | -0.1 | -0.8 | 23.1 | / | /
O=C(Cc1ccccc1)NCCn1ncc2c(N3CCN(c4ccc(F)cc4)CC3)ncnc21 | 0.1 | 1.1 | -0.1 | 12.1 | / | /
Cc1ccccc1NC(=O)CN1CCN(CC(=O)c2ccco2)CC1 | 58.7* | -0.3 | -0.4 | 0.9 | 27.2 | 18.7
Cc1ccc(CN2CCN(C3CCCCCC3)CC2)cc1 | 68.8* | -0.9 | 0.2 | 3.1 | 11.1 | 22.7
COc1cc(OC)cc(C(=O)N2CCN(Cc3cc(OC)c(OC)c(OC)c3)CC2)c1 | 29.0 | -1.0 | -0.1 | 4.8 | / | /
CCCNC(=O)c1ccc(CS(=O)c2ccc(Cl)cc2)o1 (centres undefined) | 11.8 | -0.2 | -0.1 | -5.1 | / | /
O=C(Nc1ccccc1C(=O)N1CCCCC1)c1ccc([N+](=O)[O-])cc1 | -12.6 | 0.5 | 0.4 | 4.3 | / | /
CCc1ccc(CN2CCN(C3CCCCC3)CC2)cc1 | 62.2* | -0.4 | -0.1 | 0.0 | -0.8 | -0.9
COc1ccc(Cl)cc1NC(=O)C(=O)NC(C)c1ccccc1 (centres undefined) | 12.2 | -1.1 | 0.0 | 0.1 | / | /
CC1=NN(c2nnc(C)c(=O)[nH]2)C(=O)C1 | 103.2* | -1.3 | -0.1 | 7.3 | 82.7* | 100.0*
COc1cc2nc(CN3CCCC3c3nccs3)nc(N)c2cc1OC (centres undefined) | 64.4* | 0.1 | -0.2 | 29.6 | 61.1* | 99.2*
c1ccc(COc2ccc(OCCn3ccnc3)cc2)cc1 | 80.5* | 1.2 | 0.1 | -45.1 | 7.1 | 1.7
COCC(=O)NCCNc1nc2c(c(=O)n(C)c(=O)n2C)n1Cc1cc(C)ccc1C | 76.7* | -0.3 | 0.0 | 6.5 | 1.0 | 9.2
COc1ccc(OC)c(C2C3=C(CCCC3=O)Nc3nc(-c4ccccc4)nn32)c1 (centres undefined) | 32.1 | -1.6 | 0.6 | 10.9 | / | /
CN1CCN(C(CNC(=O)Nc2ccc(F)cc2)c2ccc3c(c2)CCN3C)CC1 (centres undefined) | -0.5 | 0.1 | -0.1 | 0.6 | / | /
O=C(CNC(=O)Cc1ccccc1)NCC(=O)OCc1ccccc1 | -12.5 | 1.8 | -0.4 | 6.7 | / | /
Cc1ccc(C(C)C)c(OCCN(C)C)c1 | 53.7* | -1.4 | 0.4 | 9.4 | 6.3 | -0.9
CC#CC(=O)N1CCC(Cc2ccc(OC)cc2)(C(=O)OCC)CC1 | 95.2* | 1.9 | 0.4 | -31.1 | 1.6 | -5.7
Cc1ccc2c(c1)CN(CCC(=O)N1CCCCCCC1)CC(C)O2 (centres undefined) | 6.9 | 0.5 | 0.0 | -2.9 | / | /
CCCn1cnc2sc(C(=O)N3CCC4(CC3)OCCO4)c(C)c2c1=O | 19.1 | -1.1 | 0.3 | 3.5 | / | /
Cc1ccc(CN2CCN(C(=O)c3ccncc3)CC2)cc1 | 65.2* | 2.7 | -0.5 | 1.1 | -0.9 | -4.3
CCC(=O)/C=C1/Sc2ccc(OC)cc2N1CCO | -6.7 | -0.6 | -0.2 | -3.3 | / | /
SMILES | MITF primary | GPR151 activ | FBW7 act | TEAD-YAP inh | MITF confirm | AS interf ctr | others
COCCNCC(=O)Nc1ccc(CN2CCCCC2)cc1 | 53.0* | -0.2 | -0.1 | 1.8 | 13.6 | 13.2
O=[N+]([O-])c1ccc(S(=O)(=O)N2CCN(Cc3cccc(Br)c3)CC2)cc1 | 76.6* | 1.0 | -0.2 | -6.8 | 9.2 | 12.9
COc1ccc(C(=O)N2CCN(Cc3ccc(OC)c(OC)c3)CC2)cc1 | 24.5 | -1.6 | -0.4 | -5.6 | / | /
O=C(CN1CCC(N2CCCCC2)CC1)c1ccc2c(c1)OCCO2 | 58.3* | 2.7 | -0.1 | -5.8 | 11.0 | 16.1
COc1ccc(CC2(CO)CCN(S(=O)(=O)c3cc(C)cs3)CC2)cc1 | -13.5 | -0.2 | -0.1 | 3.3 | / | /
CCCCNCCCOc1ccc(OCC)cc1 | 51.4* | -0.2 | 0.1 | 6.5 | 6.9 | 6.2
Cc1cc(Br)ccc1OCCCCN1CCNCC1 | 65.6* | 0.0 | -0.3 | 0.3 | 5.6 | 4.4
Cc1ncn(-c2ccc(Nc3nccc(-c4ccc(S(C)(=O)=O)c(N5CCCC(O)C5)c4)n3)cc2)n1 (centres undefined) | 5.9 | 0.4 | 0.0 | 2.2 | / | /
Nc1nonc1-c1noc(-c2ccccc2Br)n1 | 76.7* | -1.2 | 0.0 | -3.6 | 7.7 | 12.5
